From ChEMBL document CHEMBL4513149, “CO-ADD screening of MMV (CH) - MMV compounds” (2021)
Entries with a potency or affinity are not part of this list.

Tests used:
[1] = system: Klebsiella pneumoniae; conditions: Concentration 20 uM; ASSAY_TEST Inhibition of Bacterial Growth; detection method Absorption (OD600); MEDIA CAMHB; plate type 384well; NBS; CORNING #3640; time 18 hr
[2] = system: Candida albicans; conditions: 20 µM
[3] = system: Cryptococcus neoformans; conditions: Concentration 20 uM; ASSAY_TEST Inhibition of Fungal Growth; detection method Resazurin; Absorption (OD600-OD570); plate type 384well; NBS; CORNING #3640

Compound | Inhibition [1] | Inhibition [2] | Inhibition [3]
FC(F)(F)c1cccc(-c2nc3c(NCc4ccncc4)nccc3[nH]2)c1 | 6.33% | 3.63% | 5.66%
CC1(COc2ccc(N3CCC(Oc4ccc(OC(F)(F)F)cc4)CC3)cc2)Cn2cc([N+](=O)[O-])nc2O1 (stereo unspecified) | 19.71% | 20.4% | -2.75%
COc1cc(NC(=O)Cc2nn(C)c(=O)c3ccccc23)ccc1Cl | 12.64% | 6.72% | -0.85%
CCn1cnc2c(Nc3cc(F)cc(F)c3)nc(C#N)nc21 | 8.51% | 3.4% | -1.23%
Cc1nc2ccccn2c1C(=O)NCc1ccc(Cl)cc1 | 17.8% | 2.86% | -5.69%
NC(=O)c1cc(-c2ccsc2)ccc1OCCOc1ccccc1 | 14.24% | 1.34% | -0.49%
NS(=O)(=O)c1cccc(-c2ccc3ncc(N4CCOCC4)nc3c2)c1 | 17.56% | 4.12% | -9.08%
CC(C)(CN)c1nc(-c2ccc(Cl)c(O)c2)c(-c2ccnc(N)n2)[nH]1.O=C(O)C(F)(F)F.O=C(O)C(F)(F)F | 15.34% | 2.09% | -6.49%
O=C(Nc1cccc(-c2ccc(NCCCN3CCCC3)nc2)c1)c1ccccc1 | 8.2% | 3.22% | 16.14%
COc1cc(OC)cc(C(=O)NCC2Cc3cc(Cl)cc(-c4ccncc4)c3O2)c1 (stereo unspecified) | 8.14% | 4.34% | -5.78%
Cc1ccc(NC(=O)c2cc(S(=O)(=O)NC(C)(C)C)ccc2C)nc1 | 13.76% | 1.54% | -5.42%
CCc1cc(=O)n(C)c(SC(C)C(=O)Nc2ccc(F)cc2)n1 (stereo unspecified) | 3.6% | 0.76% | -9.3%
CC1=Nc2ccc(Cl)cc2C(c2ccccc2)N1CCNC(=O)CN(C)C (stereo unspecified) | 16.36% | 1.95% | 10.1%
CCN(CC)CCCCCCNc1cc(OC)cc2c(C)ccnc12.Cc1ccc(S(=O)(=O)O)cc1 | 14.1% | 2.19% | 2.4%
Cc1cc(C(=O)Nc2cnn(Cc3ccc(Cl)cc3Cl)c2)no1 | -11.81% | 11.5% | -4.75%
Cc1cc(Nc2ccc(C(F)(F)F)cc2)n2ccnc2n1 | 6.21% | 3.67% | 2.17%

Compound | Inhibition [1] | Inhibition [2] | Inhibition [3]
COc1ccc(Nc2ccccc2NC(=O)c2ccc(O)nc2)cc1 | -2.41% | 1.42% | -7.76%
CC(C)(C)n1nc(Cc2ccc(F)c(Cl)c2)c2c(N)ncnc21 | 9.52% | 4.75% | -6.05%
Cl.NCC(c1cccs1)S(=O)(=O)c1ccccc1 (stereo unspecified) | -0.58% | 3.86% | -1.15%
CC(C)(C)n1nc(-c2ccccc2)c2c(N)ncnc21 | 1.67% | 1.46% | -15.8%
N#Cc1nc(-c2ccccc2)oc1S(=O)(=O)c1ccc(Cl)cc1 | -0.86% | 3.69% | -7.91%
COc1ccc(-c2cncc3ccc(C(=O)NCCCn4ccnc4)nc23)cc1 | 3.32% | 4.61% | -8.59%
O=C(Cn1ccnc1[N+](=O)[O-])NCc1ccccc1 [BENZNIDAZOLE] | 18.48% | 2.82% | -2.09%
Cc1ccc2[nH]c3c(NCCN(C)C)ncnc3c2c1 | 16.4% | 2.94% | -5.96%
CC(C)(C)c1cc(C(=O)Nc2cccnc2)cc(C(=O)Nc2cccnc2)c1 | 16.7% | 3.35% | -7.29%
O=C(C(Cc1c[nH]c2ccccc12)NS(=O)(=O)c1ccc(Cl)cc1)N1CCCCC1 (stereo unspecified) | 4.11% | 2.45% | -6.5%
CNc1snc(C)c1C(=O)NCCOc1ccc(OC)cc1 | 10.83% | 3.15% | 1.78%
CNc1nnc(Sc2cnn(-c3ccccc3)c(=O)c2Cl)s1 | 0.48% | 4.99% | -9.44%
Nc1ncc(Br)cc1-c1nc2cc(Cl)cnc2[nH]1 | 20.39% | 9.81% | 7.04%
Cc1cc(NCC(C)C)c2[nH]nc(-c3ccccc3)c2n1 | 16.32% | 0.11% | -5.87%
CCCn1c(CNc2ccccc2O)nc2ccccc21 | 12.8% | -0.42% | -15.95%
C[C@H](c1ccc2c(c1)CCCC2)N(C)c1ncc2c(N)nc(N)nc2n1 | 18.37% | 3.88% | -9.74%
